Bioassay records from PubChem.
Many of the other results were omitted from the sample, so hits are more common in it than they were.
Pf apPOL inh – Pf-apPOL DNA polymerase inhibition; Recombinant Pf-apPOL, molecular beacon fluorescence, 1.5 h; inhibition, % at 10 µM; 210,000 compounds, 0.25% hits
mHTT-CaM PPI inh – inhibitors of human mutant huntingtin-calmodulin interaction | P42858 | AlphaScreen His-mHTT/GST-CaM binding, luminescence | inhibition, % at 15 µM | 190,000 compounds, 3.6% hits
Target sequence (P42858 whole entry, looked up, change not shown): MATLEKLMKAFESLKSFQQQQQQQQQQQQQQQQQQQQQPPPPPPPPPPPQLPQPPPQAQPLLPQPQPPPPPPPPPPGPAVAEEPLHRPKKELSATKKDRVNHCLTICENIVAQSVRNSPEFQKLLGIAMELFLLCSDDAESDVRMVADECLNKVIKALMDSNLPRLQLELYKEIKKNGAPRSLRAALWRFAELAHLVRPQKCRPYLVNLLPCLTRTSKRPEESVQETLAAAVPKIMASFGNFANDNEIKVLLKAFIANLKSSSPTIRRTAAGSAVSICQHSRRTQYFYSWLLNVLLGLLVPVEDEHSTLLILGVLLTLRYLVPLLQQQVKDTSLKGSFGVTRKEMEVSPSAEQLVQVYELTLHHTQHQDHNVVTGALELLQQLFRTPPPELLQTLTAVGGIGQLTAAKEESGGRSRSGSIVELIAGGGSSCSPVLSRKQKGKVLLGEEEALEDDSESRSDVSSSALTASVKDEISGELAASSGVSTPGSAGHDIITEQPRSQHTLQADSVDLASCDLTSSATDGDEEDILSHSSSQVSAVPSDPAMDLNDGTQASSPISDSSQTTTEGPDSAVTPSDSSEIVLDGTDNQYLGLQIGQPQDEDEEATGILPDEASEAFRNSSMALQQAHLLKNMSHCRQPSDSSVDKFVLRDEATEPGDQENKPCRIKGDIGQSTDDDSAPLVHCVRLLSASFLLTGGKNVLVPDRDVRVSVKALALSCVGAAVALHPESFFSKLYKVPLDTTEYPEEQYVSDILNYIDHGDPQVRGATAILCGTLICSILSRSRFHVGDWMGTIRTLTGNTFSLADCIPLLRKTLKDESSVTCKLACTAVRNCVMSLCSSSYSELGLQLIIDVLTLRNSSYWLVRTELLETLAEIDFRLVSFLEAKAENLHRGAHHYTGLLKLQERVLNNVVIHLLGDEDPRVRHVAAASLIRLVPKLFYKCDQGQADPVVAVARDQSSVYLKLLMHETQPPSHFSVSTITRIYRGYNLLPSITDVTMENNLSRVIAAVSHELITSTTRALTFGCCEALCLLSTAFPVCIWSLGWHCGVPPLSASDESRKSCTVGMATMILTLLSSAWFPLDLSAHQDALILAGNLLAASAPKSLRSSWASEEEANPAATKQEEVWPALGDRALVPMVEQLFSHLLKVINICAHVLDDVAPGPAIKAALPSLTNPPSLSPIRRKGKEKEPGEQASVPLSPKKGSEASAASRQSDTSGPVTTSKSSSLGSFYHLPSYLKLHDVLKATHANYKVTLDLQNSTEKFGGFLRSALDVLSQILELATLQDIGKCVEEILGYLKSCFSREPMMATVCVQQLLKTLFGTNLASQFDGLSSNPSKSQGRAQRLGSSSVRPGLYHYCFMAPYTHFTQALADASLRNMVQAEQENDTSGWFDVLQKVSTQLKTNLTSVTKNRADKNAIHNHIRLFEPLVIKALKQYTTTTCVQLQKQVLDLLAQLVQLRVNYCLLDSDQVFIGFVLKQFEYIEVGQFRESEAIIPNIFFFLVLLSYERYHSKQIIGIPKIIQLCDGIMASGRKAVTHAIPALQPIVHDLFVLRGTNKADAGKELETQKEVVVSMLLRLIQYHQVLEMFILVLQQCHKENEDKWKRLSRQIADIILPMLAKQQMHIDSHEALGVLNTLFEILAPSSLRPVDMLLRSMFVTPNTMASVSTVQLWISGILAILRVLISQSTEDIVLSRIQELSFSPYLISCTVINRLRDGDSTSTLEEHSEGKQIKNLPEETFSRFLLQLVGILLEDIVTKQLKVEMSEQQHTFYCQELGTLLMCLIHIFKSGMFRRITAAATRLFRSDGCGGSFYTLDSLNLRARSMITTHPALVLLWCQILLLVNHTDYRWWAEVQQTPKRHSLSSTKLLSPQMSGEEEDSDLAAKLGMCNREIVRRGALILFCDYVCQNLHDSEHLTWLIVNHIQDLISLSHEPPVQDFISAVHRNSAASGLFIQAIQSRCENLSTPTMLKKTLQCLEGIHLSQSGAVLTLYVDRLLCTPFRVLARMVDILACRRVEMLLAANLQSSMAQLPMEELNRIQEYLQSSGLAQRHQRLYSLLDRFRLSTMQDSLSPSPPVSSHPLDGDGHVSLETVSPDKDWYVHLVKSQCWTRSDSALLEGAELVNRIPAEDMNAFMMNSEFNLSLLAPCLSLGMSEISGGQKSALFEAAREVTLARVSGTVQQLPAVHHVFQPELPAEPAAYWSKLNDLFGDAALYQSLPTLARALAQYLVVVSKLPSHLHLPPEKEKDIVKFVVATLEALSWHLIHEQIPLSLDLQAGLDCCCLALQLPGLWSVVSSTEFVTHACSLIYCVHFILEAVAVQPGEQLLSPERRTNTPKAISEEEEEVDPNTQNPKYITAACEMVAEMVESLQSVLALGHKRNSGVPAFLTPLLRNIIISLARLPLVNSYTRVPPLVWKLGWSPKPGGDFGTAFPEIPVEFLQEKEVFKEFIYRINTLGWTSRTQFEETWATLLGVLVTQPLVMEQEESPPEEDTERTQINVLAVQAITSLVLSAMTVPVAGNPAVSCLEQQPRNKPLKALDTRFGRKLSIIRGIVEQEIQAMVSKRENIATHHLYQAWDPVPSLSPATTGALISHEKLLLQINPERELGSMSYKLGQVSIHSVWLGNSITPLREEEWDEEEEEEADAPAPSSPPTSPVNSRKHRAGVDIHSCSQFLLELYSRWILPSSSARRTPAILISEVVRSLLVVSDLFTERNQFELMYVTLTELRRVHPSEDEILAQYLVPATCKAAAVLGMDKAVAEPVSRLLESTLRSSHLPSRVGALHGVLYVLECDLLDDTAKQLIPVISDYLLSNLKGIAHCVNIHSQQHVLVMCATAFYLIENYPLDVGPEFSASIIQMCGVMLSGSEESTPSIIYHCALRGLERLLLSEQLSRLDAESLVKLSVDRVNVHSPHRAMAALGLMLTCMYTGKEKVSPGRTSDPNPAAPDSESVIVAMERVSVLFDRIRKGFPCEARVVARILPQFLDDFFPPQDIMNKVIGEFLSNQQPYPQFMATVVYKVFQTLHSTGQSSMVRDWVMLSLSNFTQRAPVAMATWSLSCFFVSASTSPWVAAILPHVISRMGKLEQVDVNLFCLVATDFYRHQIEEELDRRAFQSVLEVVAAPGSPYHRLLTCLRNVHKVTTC
Of the large screens only hits and unclear results are named; the others gave an inactive call. No stated cut-off is given here; in the data, active means inhibition above about 50%; inactive means the rest.

COc1ccc(C(=O)Oc2cc(C)[nH]c(=O)c2[N+](=O)[O-])cc1OC	mHTT-CaM PPI inh 85.6
Cc1ccccc1-n1nc2c(c1NC(=O)c1ccc(C)c([N+](=O)[O-])c1)CS(=O)(=O)C2	none
Fc1ccc(N=Cc2ccccc2)cc1	none (no result: mHTT-CaM PPI inh)
CCCN1CCc2nc(N3CCN(c4ccccc4F)CC3)ncc2C1	none
COCCc1nc(C2CCCN(Cc3ccccn3)C2)n[nH]1 (stereo not given)	mHTT-CaM PPI inh 89
O=C(Nc1ccccc1Cl)c1cnc(-c2ccccc2)nc1-c1ccncc1	none
CCN(CC)c1ccc(C2NN=C(Cc3ccccc3)S2)cc1 (stereo not given)	mHTT-CaM PPI inh 85
COc1ccc(OCC(=O)Nc2ccc(S(=O)(=O)Nc3c(C)cccc3C)cc2)cc1	none
Cc1cccc(C2=NC3(CCN(CC(=O)NCc4ccc(Cl)cc4)CC3)NC2=O)c1	mHTT-CaM PPI inh 53
CC(C)(C)c1ccc(Cn2c(N)nc3ccccc32)cc1	mHTT-CaM PPI inh 88.7
CC(C)OC(=O)Cn1cnc2c(-c3ccccc3)csc2c1=O	none
N#CC1=C(O)NC(=O)C([n+]2ccccc2)C1c1ccccc1I (stereo not given)	none
COc1cccc(C(=O)N2CCc3c(c(COCc4ccc(Cl)cc4)nn3C)C2)c1	none
CCc1ccc(NC(=O)N2CCC(c3cc(=O)n4nccc4n3C)CC2)cc1	none
COc1ccc(Cl)cc1NC(=O)c1ccc([N+](=O)[O-])o1	none
O=C(NCc1cccc(Br)c1)c1cn2c(n1)CCCC2	none
CC(C)c1ccc(S(=O)(=O)N2CCN(C)c3ccccc32)cc1	none
COc1ccc(CCNS(=O)(=O)c2ccc3[nH]c4c(c3c2)CCCC4)cc1OC	none
CCN1CCC2(CC1)N=C(c1ccc(C)c(C)c1)CC(c1cc(Cl)ccc1O)N2 (stereo not given)	none
N=c1oc2c(Cl)cc(Cl)cc2cc1C(N)=O	mHTT-CaM PPI inh 91
O=C(Nc1cccc(Cl)c1)c1cc(S(=O)(=O)NCCc2ccccc2)ccc1F	mHTT-CaM PPI inh 51.0
CSc1nc(N)nc(SCc2ccc(Cl)c(Cl)c2)c1C#N	mHTT-CaM PPI inh 74.0
CCc1ccc(C2CC(c3cccc(Br)c3)n3nc(N)nc3N2)cc1 (stereo not given)	none
CCc1cc(C2CCCN2C(=O)c2cccc(F)c2)on1 (stereo not given)	none
O=[N+]([O-])c1ccc(Oc2c(F)c(F)nc(N3CCOCC3)c2F)cc1	none
O=[N+]([O-])c1ccc(C2Nc3c(cccc3[N+](=O)[O-])C3C=CCC32)cc1 (stereo not given)	none
C=CCNCCOc1ccc(Br)cc1C	mHTT-CaM PPI inh 54
Cc1nc(C)c(Cc2ccc(Cl)cc2)c(N2CCN(C(=O)C3CC3)CC2)n1	none
Cc1cccc(-c2cc3n(n2)CCCN(C(=O)CCCc2ccccc2)C3)c1	mHTT-CaM PPI inh 56
O=C(CCC1CCCC1)NCC1CC(=O)N(c2ccc3c(c2)OCO3)C1 (stereo not given)	none
COc1cc(-c2nc(NCc3ccc(F)cc3)c3ccccc3n2)cc(OC)c1OC	mHTT-CaM PPI inh 88
COc1c(C=O)c(C)nn1C	none (no result: Pf apPOL inh)
O=C(NC1CCN(C(=O)c2cn(-c3cccc(F)c3)nn2)CC1)c1ccc2ccccc2n1	none
CC(=O)NC(c1ccc(Cl)cc1)c1cc(Cl)c2cccnc2c1O (stereo not given)	mHTT-CaM PPI inh 74
CNC(=O)c1cc(N2CCOCC2)nc2ccc(F)cc12	none
CCC(=O)Nc1nc(C)c(-c2csc(Nc3cccc(C(C)=O)c3)n2)s1	none
OCC(O)Cn1c2ccc(Br)cc2c2cc(Br)cc(Br)c21 (stereo not given)	mHTT-CaM PPI inh 98.0
O=C(c1ccc(-c2c(-c3ccc(F)cc3)ncn2C2CCCC2)o1)N1CCOCC1	none
Cc1cccc(N(CC(=O)Nc2ccc(F)cc2)S(=O)(=O)c2ccccc2)c1C	mHTT-CaM PPI inh 100
CCOc1cc(/C=C2\C(=O)ON=C2C)cc(Br)c1OCc1ccc(C)cc1	mHTT-CaM PPI inh 89.0
Cc1cccc(CN2C(=O)CCC2(C)C(=O)NCc2ccccc2)c1 (stereo not given)	none
c1cc(Nc2ncnc3sc4c(c23)CCC4)ccn1	none
NNC(=O)c1ccc2[nH]c3c(c2c1)CCCC3	none
Cc1ccccc1CN1CCCN(c2ncccc2-c2nc(C(C)C)no2)CC1	none
Cc1ccccc1-n1nc2c(c1NC(=O)c1cccc(Cl)c1)CSC2	mHTT-CaM PPI inh 71
O=C(c1cccs1)N1CCN(c2cc(Oc3ccc(F)c(F)c3)ncn2)CC1	none
O=c1c2ccccc2nc(/C=C/c2cc(Br)ccc2O)n1CCCO	mHTT-CaM PPI inh 76
Cc1cccc(-c2nc(C3CCN(C(=O)Cc4cccc(F)c4)CC3)no2)c1	none
O=C(NC1CCN(Cc2ccccc2)CC1)c1cn2c(n1)COCC2	none
CC(C)C(=O)NC1CCc2[nH]c3ccc(Br)cc3c2C1 (stereo not given)	mHTT-CaM PPI inh 53
COc1cccc(N2CCN(c3nc(C(=O)N(C)C)cs3)CC2)c1	none
O=c1[nH]c2cc(Cl)c(Cl)cc2nc1CN1CCN(c2ccccc2)CC1	mHTT-CaM PPI inh 52
O=C(Nc1ccccc1)N1CCc2[nH]cnc2C1c1ccccn1 (stereo not given)	mHTT-CaM PPI inh 50.8
CN1c2ccccc2C(=O)NC12CCN(C(=O)NCCc1ccccc1)CC2	none
CCOc1ccc(C2=NC3(CCN(C)CC3)NC(c3cc(Cl)ccc3O)C2)cc1 (stereo not given)	none
Cn1c(=O)c2c(nc3n(-c4ccccc4)c(-c4ccc(Br)cc4)cn23)n(C)c1=O	none
CCCc1cc(C2CCCN2C(=O)Cc2ccc(OC)c(OC)c2)no1 (stereo not given)	none
N#CC1=C(N)n2c(s/c(=C\c3ccc([N+](=O)[O-])cc3)c2=O)=C(C#N)C1c1ccc([N+](=O)[O-])cc1 (stereo not given)	none
O=C(CN(C1CCCCC1)S(=O)(=O)c1ccccc1)N1CCN(c2ccc(F)cc2)CC1	mHTT-CaM PPI inh 60.4
COc1ccccc1NC(=O)CN(c1ccccc1C)S(=O)(=O)c1ccc(C)cc1	none
O=C1CC(Sc2nc(-c3ccco3)cc(C(F)(F)F)n2)C2COC1O2 (stereo not given)	none
Cc1ccc(N2C(=O)NC3CC2(C)Oc2ccc(Cl)cc23)cc1C (stereo not given)	none
COc1ccc(N(C(C)C(=O)Nc2cccc([N+](=O)[O-])c2)S(C)(=O)=O)cc1 (stereo not given)	none
O=C(NCc1cccnc1)c1cc2nc(-c3ccc(Cl)cc3)cc(C(F)(F)F)n2n1	none
NCCNC(=O)c1c(O)c2cccc3c2n(c1=O)CC3	none
COc1cc(Cl)c(S(=O)(=O)n2nnc3ccccc32)cc1Cl	none
O=[N+]([O-])c1cccc(/C=C/c2nc(C=Nc3ccccc3)c(O)o2)c1	none
CCC(=O)NC(c1cccs1)c1cc([N+](=O)[O-])c2cccnc2c1O (stereo not given)	mHTT-CaM PPI inh 100
CCc1ccc(C2C(C#N)=C(SCC(=O)c3ccc([N+](=O)[O-])cc3)NC(C)=C2C(C)=O)cc1 (stereo not given)	mHTT-CaM PPI inh 60
COc1ccc(OC)c(/C=C2\N=C(c3ccc(Cl)c([N+](=O)[O-])c3)OC2=O)c1	mHTT-CaM PPI inh 68
COCCCNC(=O)N1CCc2cn(CCOC)c3cccc(c23)C1	none
O=C(ON=C1C2CC3CC(C2)CC1C3)c1ccccc1F	none
CCOc1ccc(NC(NC(=O)/C=C/c2ccccc2)C(Cl)(Cl)Cl)cc1 (stereo not given)	none
O=C(COc1ccc(Cl)cc1)N1CCC2(CC1)Nc1ccccc1-n1cccc12	mHTT-CaM PPI inh 93
Oc1ccc(-c2csc(-c3ccccc3)n2)cc1O	none
Cc1ccc(C2=N/C(=C\c3ccc(Br)cc3)C(=O)O2)cc1[N+](=O)[O-]	none
COc1ccc(NC(=O)N2CCCN(C3CCN(CC4CC4)C3=O)CC2)cc1Cl (stereo not given)	none
COc1ccccc1N1CCN(C(=O)c2nn(-c3ccc(F)cc3)cc2OC)CC1	mHTT-CaM PPI inh 68
O=C(c1nc(C2CCCC2)nc2c1OCCO2)N1CCCCC1	none
CCCc1noc(-c2cccnc2N2CCCN(Cc3ccc(C)cc3)CC2)n1	none
CCOC(=O)N1CCC2(CC1)N=C(c1ccc(OCC)cc1)CC(c1ccccc1O)N2 (stereo not given)	none
O=C1c2[nH]nc(-c3ccc(Cl)cc3)c2C(c2ccc([N+](=O)[O-])cc2)N1c1ccccn1 (stereo not given)	mHTT-CaM PPI inh 89.0
